Rows were chosen to be rich in hits. Some 7.5% of all compounds tested hit in one or more screens of this group.
ELG1 repair inh = ELG1-dependent DNA repair inhibition; HEK293T ELG1-luciferase reporter, luminescence, 16 h; DNA damage induced by 5-fluorouridine; Potency, µM (top dose mostly 46.1 µM), most hits filed as inhibitors; actives 2.3% (n = 330,000); AID 504467; further: nearly all actives have a fitted effect of over 55% in size
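DMSO vehicle served as the neutral condition. Each well held 2,000 cells given 5-fluorouridine plus compound; after 16 hr at 37 °C/5% CO2, ONE-Glo was added and luciferase measured 30 min later.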
TSHR antag = human thyrotropin receptor antagonism | TSHR-expressing cells, TSH-stimulated cAMP HTRF, 2 h; hits give low values | actives 0.2% (n = 330,000) | activity change, negative = inhibition, % at 11.5 µM | AID 504810 | P16473;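 active means activity change below a set negative limit, meaning inhibition stronger than a set level, cut at about -70% in these data; inconclusive means activity change between two set negative limits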
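Freshly harvested TSHR cells receive pin-tooled compound, then EC80 TSH at 4nM final. After 2 hours at 37 deg C, antibody in lysis buffer and cAMP-d2 are added; 30 minutes at ambient temperature precede the HTRF read.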
RORg inh = ROR gamma (mouse) transcription inhibition; P51450; Drosophila S2 Gal4-RORgamma UAS-luciferase reporter, 20 h; Potency, µM (top dose mostly 53.6 µM), most hits filed as inhibitors; actives 5.4% (n = 310,000); AID 2551; further: nearly all actives have a fitted effect of over 60% in size
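Stable Schneider cell line, Gal4 DNA-binding domain fused to ROR gamma, UAS-luciferase. Cmpd 1 hr RT → CuSO4 700 uM final → 20 hr RT → luciferase reagent 10 min → luminescence.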
Gal4-VP16 FLuc = counter-screen for ROR gamma inhibitors: Gal4-VP16 reporter | Drosophila S2 Gal4-VP16 UAS-luciferase, luminescence, 20 h | Potency, µM (series often up to 53.6 µM), most hits filed as inhibitors | actives 3.5% (n = 310,000);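 further: Gal4-VP16 expression switched on by copper sulfate through the metallothionein promoter; nearly all actives have a fitted effect of over 50% in size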
B2AR arrestin = agonists driving beta-arrestin recruitment to human beta2-adrenergic receptor. beta-arrestin recruitment to beta2AR, cell-based reporter. Potency, µM (highest dose often 46.1 µM), most hits filed as activators. actives 0.02% (n = 330,000). AID 492947; further: nearly all actives have a fitted effect of over 65% in size
Target sequence (P07550 whole entry, looked up): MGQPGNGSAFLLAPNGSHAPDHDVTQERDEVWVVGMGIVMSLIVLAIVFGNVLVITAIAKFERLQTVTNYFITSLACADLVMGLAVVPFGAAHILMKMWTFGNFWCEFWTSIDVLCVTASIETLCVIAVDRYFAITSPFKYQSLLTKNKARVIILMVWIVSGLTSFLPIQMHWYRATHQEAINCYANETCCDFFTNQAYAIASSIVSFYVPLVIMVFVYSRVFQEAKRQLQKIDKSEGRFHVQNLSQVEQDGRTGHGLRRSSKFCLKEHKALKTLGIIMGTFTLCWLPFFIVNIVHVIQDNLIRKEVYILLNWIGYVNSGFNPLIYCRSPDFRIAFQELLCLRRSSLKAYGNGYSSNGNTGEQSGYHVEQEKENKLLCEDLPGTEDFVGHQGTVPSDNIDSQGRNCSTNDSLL
Numbers stand for hits; – = inactive; ? = inconclusive; · = no result given; [ ] = dose if it differs, or a comment. Unless noted, the call rests on the fitted dose curve; in most records, active means well fitted curve in the direction sought with a large enough effect; inconclusive means small, poorly fitted or top-dose-only effect, or another doubt; inactive means no such curve, though single readings can be large; an effect the other way counts as inactive or inconclusive.

SMILES | ELG1 repair inh | TSHR antag | RORg inh | Gal4-VP16 FLuc | B2AR arrestin
CC1CC(C)(C)NC(=S)N1CCCC(=O)N1CCN(c2ccc(F)cc2)CC1 (stereo unspecified) | – | – | 10µM | – | –
COc1ccc(-c2noc(-c3ccccc3-c3ccccc3)n2)cc1 | – | – | 16µM | – | –
CCn1c(SCC(=O)Nc2ccccc2C)nc2nc3c(cc2c1=O)COC(C)(C)C3 | 13µM | – | – | – | –
Cn1c(=O)cc(SCC(=O)NCc2ccco2)c2ccccc21 | – | – | – | – | –
COc1ccc(-c2nc3ccccc3c(=O)n2NC(=S)N(C)C)cc1 | – | – | – | – | –
Cc1ncc2c(c1O)COP(=O)(O)OC2 | · | · | – | – | ·
O=S(=O)(/C(=C/c1ccc(C(F)(F)F)cc1)c1nc2ccccc2[nH]1)c1ccccc1 | 16µM | – | 14µM | 5.6µM | –
COC(=O)C(Cc1ccccc1)NS(=O)(=O)c1cc(Br)ccc1Br (stereo unspecified) | · | · | – | – | ·
CC(=O)c1ccc(N=Nc2ccc(C)cc2)cc1 | ? | – | 10µM | ? | –
Cc1ccc(C)c(-c2ccc(C(=O)O)o2)c1 | · | · | 13µM | – | ·
CC(C)Nc1nc(-c2ccccn2)nc(-c2ccccc2)c1C#N | ? | – | 2.5µM | ? | –
O=C(NN=C1C2CC3CC(C2)CC1C3)c1ccccc1O | – | – | 12.6µM | – | –
CCc1nc(N2CCC(C)CC2)c2oc3ccccc3c2n1 | – | – | 11µM | ? | –
CC(C)(C)OC(=O)N1CCN(C(=O)c2ncn(Cc3ccccc3)c2C(=O)N2CCN(C(=O)OC(C)(C)C)CC2)CC1 | – | – | · | · | –
COc1ccc(-n2c(=O)c(C)nc3cnc(N(C)C)nc32)cc1 | · | · | – | – | ·
COc1ccc(-c2nc(NC(=O)c3cc(C(C)(C)C)nn3C)sc2C)cc1 | 8.2µM | ? | ? | – | –
FC(F)(F)c1ccccc1-c1ccc2ncnc(N3CCOCC3)c2c1 | · | · | – | – | ·
NC(=O)C1CCN(c2nc(-c3ccccc3[N+](=O)[O-])cs2)CC1 | · | – | · | · | ·
C=CCN=Cc1c(C)[nH]n(-c2ccccc2)c1=O | ? | – | – | – | –
Cc1cc(Cl)ccc1NC(=O)CN1C(=O)NC2(CCCc3ccccc32)C1=O (stereo unspecified) | – | – | · | · | –
O=C(CSc1ccccc1)Nc1ccccc1N1CCOCC1 | – | – | – | – | –
CC1(C)CC(=O)C=C(c2cccc3c2sc2ccccc23)C1 | ? | – | · | · | –
Cc1cccc2cc(CN(Cc3ccco3)C(c3nnnn3CCc3ccccc3)C(C)C)c(=O)[nH]c12 (stereo unspecified) | 9.2µM | – | ? | – | –
Cc1ccc(NC(=S)NNC(=O)CCn2cc(C)cn2)cc1 | – | – | 0.282µM | 1.41µM | –
O=c1[nH][nH]c(-c2ccccc2O)c1C(C[N+](=O)[O-])c1ccc(Cl)cc1Cl (stereo unspecified) | – | – | – | – | –
SMILES | ELG1 repair inh | TSHR antag | RORg inh | Gal4-VP16 FLuc | B2AR arrestin
C=CCN(CC=C)S(=O)(=O)c1ccc(NC(=S)NC(=O)c2ccc(-c3ccccc3)cc2)cc1 | ? | – | 1.4µM | 2.5µM | –
CCC1=C2CC[C@H]3C(=O)N(c4ccccc4)C(=O)[C@H]3[C@H]2[C@@]2(Cc3ccccc3)C(=NCc3ccccc3)OC(=O)N2C1=O | · | · | – | – | ·
COc1ccc(C(=O)O)cc1NC(=S)NC(=O)/C=C/c1ccc(C(C)C)cc1 | – | – | – | – | –
Cc1cc(CC(C)C)n(-c2nc3ccccc3c(=O)n2OCC(=O)N(C)C)n1 | ? | – | 2.2µM | 6.3µM | –
CCCCn1c(NC(=O)c2ccco2)c(S(=O)(=O)c2ccc(C)cc2)c2nc3ccccc3nc21 | – | – | ? | – | –
O=C(N/N=C\c1ccc(Sc2ccccn2)o1)c1cccc(Br)c1 | – | – | 8.9µM | ? | –
CN1/C(=C\C=C(C#N)C#N)C(C)(C)c2ccccc21 | – | – | – | – | –
COc1ccc(-c2nc3cnc(N(C)C)nc3n(C)c2=O)cc1 | · | · | – | – | ·
Nc1nc2c(nc(SCc3ccccc3Br)n2[C@@H]2O[C@H](CO)[C@@H](O)[C@H]2O)c(=O)[nH]1 | – | – | – | – | –
Cc1noc(C)c1-c1ccc2ncnc(NC3CCCc4ccccc43)c2c1 (stereo unspecified) | · | · | 28.2µM | – | ·
O=[N+]([O-])c1ccc(C[n+]2cc(-c3ccccc3)n3c2CCCCC3)cc1 | – | – | – | – | –
NC(=O)C1CCN(C(=O)C(=O)c2cn(CC(=O)N3CCCCCC3)c3ccccc23)CC1 | – | – | – | – | –
O=C(NNC(=S)NC1CCCCC1)c1cccc(S(=O)(=O)Nc2ccccc2Cl)c1 | – | – | 4µM | ? | –
O=C(c1ccc(NS(=O)(=O)c2ccc3c(c2)OCCO3)cc1)N1CCCCC1 | 23.1µM | – | ? | – | –
CC1(CCc2ccccc2)NC(=O)N(CC(=O)O)C1=O (stereo unspecified) | – | – | – | – | –
COc1cc(CNC(=O)c2cc(C(=O)NCc3cc(OC)cc(OC)c3)n(C)n2)cc(OC)c1 | 21µM | – | · | · | –
Cc1cc(C(=O)COC(=O)c2ccc3c(c2)OCO3)c(C)n1CC1CCCO1 (stereo unspecified) | ? | – | – | – | –
O=C(COc1ccc(Cl)cc1Cl)N/N=C/c1ccc[nH]1 | ? | – | 2.82µM | 4.47µM | –
CCn1c(SCC(N)=O)nnc1-c1ccc(OC)c(OC)c1 | ? | – | – | – | –
CC(=O)N[C@H]1CSSC[C@@H](C(=O)N2CCC[C@H]2C(=O)N2CCC[C@H]2C(=O)N[C@@H](CCCCN)C(=O)N[C@@H](CC(=O)O)C(N)=O)NC(=O)CNC(=O)[C@H](Cc2c[nH]c3ccccc23)NC(=O)[C@H](CCCNC(=N)N)NC(=O)[C@@H](Cc2ccc3ccccc3c2)NC(=O)[C@H](Cc2cnc[nH]2)NC(=O)[C@H](CCC(=O)O)NC1=O | · | · | – | – | ·
Cc1ccc(S(=O)(=O)NC(=O)NC2CCCCCCC2)cc1 | · | · | – | – | ·
CCOC(=O)c1c(-c2ccccc2)nc2cc(C)ccn12 | ? | – | 13µM | – | –
CC(C)C(C)(C)C(C)(C)C(C)(C)S | · | · | – | – | ·
CCOc1cc(N2CCOCC2)c(OCC)cc1NC(=O)COc1cccc(CC)c1 | 23µM | – | · | · | –
O=C(Cn1cnc2c(cnn2-c2ccc(F)cc2)c1=O)N1CCN(c2ccccc2F)CC1 | 18µM | – | – | – | –
CS(=O)(=O)Nc1cccc(-c2cc(Nc3ccccc3)ncn2)c1 | · | · | ? | – | ·
CCc1ccccc1O | · | · | – | – | ·
